What is called inhibition is the relative decrease from the control value, in per cent.

Records with an inconclusive call do not appear. Calls of active or inactive are those of the source.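 The calls were made as follows, unless noted: active = GFP response, as percent of the DMSO control, above the screen-wide mean plus 3 SD, about 139; inconclusive = no response measured because the compound's own fluorescence interfered; inactive = the rest.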

A short description of assay [1]: yeast TOR pathway RPL19A-GFP modulators, primary screen, cell-based, S. cerevisiae, multiplex flow cytometry (AID 1862; in the data active = percent of DMSO control GFP below about 86%;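 also: lower values mimic rapamycin by blocking the RPL19A rise seen in DMSO cells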). The conditions noted are these: S. cerevisiae RPL19A-GFP strain, flow cytometry fluorescence, 3 h; at 10 µM; stronger effect = lower value.
A short description of assay [2]: modulators of MEP2-GFP levels in yeast, primary screen, S. cerevisiae, multiplex flow cytometry (AID 1867).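 Also: median GFP channel fluorescence of barcode-gated MEP2-GFP cells measured by flow cytometry.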 The conditions noted are these: S. cerevisiae MEP2-GFP strain, 3 h, at 10 µM, stronger effect = higher value, 100% means same as DMSO wells. (A flow cytometer gives signals particle by particle.)
Assay [3] is described as follows: modulators of CIT2-GFP expression in yeast, primary screen, S. cerevisiae, GFP fusion, multiplex flow cytometry (AID 1870;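 active = percent response above a set limit, the screen-wide mean plus 3 SD, cut at about 130% in these data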;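 also: barcoded CIT2-GFP strain pooled with four other GFP strains with rapamycin as positive control; median GFP fluorescence per well over plate mean of DMSO wells so 100% = DMSO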). The conditions noted are these: 3 h, at 10 µM, stronger effect = higher value.
Assay [4] is described as follows: modulators of LAP4-GFP expression in yeast, primary screen, S. cerevisiae, multiplex flow cytometry (AID 1873;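 active = GFP signal, as percent of the solvent control, above the screen mean plus 3 SD, about 149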). The conditions noted are these: 3 h, at 10 µM, stronger effect = higher value.
Assay [5] in a line: modulators of AGP1-GFP expression in yeast TOR pathway, primary screen, cell-based, multiplex flow cytometry, S. cerevisiae (AID 1887;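 active = GFP signal above the screen-wide mean plus 3 SD, that is over about 124.5% of the solvent control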;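 also: AGP1-GFP fusion strain of S. cerevisiae within a five-strain barcoded multiplex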). The conditions noted are these: 3 h, at 10 µM, stronger effect = higher value.
The nature of assay [6]: inhibitors of CD8+ T cell-vesicle binding, pilot screen, LFA-1/ICAM-1 modulator project, MLPCN validation set, flow cytometry (AID 2523;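 active = response below a set limit, under 55% cells CD8-positive and vesicle-bound, and CD8 cells' 90th-percentile brightness under 279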;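 as to vesicle binding response: mean PE anti-B7-1 fluorescence of CD8+ cells relative to row control; 100% = QL9-loaded vesicles with DMSO vehicle in the same plate row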). The conditions noted are these: 2C mouse CD8+ T cells, at 7 µM, stronger effect = lower value; double positive events: measured here: CD8+/vesicle+ event percentage.
In assay [7] the target is Integrin beta-1 (Homo sapiens) + Integrin alpha-4 (Homo sapiens) (UniProt P13612+P05556). Briefly: inhibition of HUTS-21 binding to VLA-4, pilot screen, VLA-4 allosteric modulator project, U937 cells, HUTS-21 mAb, flow cytometry, validation set (AID 2674;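 active = inhibition above 50%, about 3 SD of the validation set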;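 also: antibody binding induced by the VLA-4 ligand LDV present at three times its Kd; 0% = LDV ligand with antibody and no compound and 100% = antibody without LDV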). The conditions noted are these: HUTS-21 LIBS mAb binding, at 6.7 µM, stronger effect = higher value, binding induced by LDV ligand.
Chain of Integrin beta-1 (Homo sapiens) + Integrin alpha-4 (Homo sapiens) (P05556 whole entry, looked up): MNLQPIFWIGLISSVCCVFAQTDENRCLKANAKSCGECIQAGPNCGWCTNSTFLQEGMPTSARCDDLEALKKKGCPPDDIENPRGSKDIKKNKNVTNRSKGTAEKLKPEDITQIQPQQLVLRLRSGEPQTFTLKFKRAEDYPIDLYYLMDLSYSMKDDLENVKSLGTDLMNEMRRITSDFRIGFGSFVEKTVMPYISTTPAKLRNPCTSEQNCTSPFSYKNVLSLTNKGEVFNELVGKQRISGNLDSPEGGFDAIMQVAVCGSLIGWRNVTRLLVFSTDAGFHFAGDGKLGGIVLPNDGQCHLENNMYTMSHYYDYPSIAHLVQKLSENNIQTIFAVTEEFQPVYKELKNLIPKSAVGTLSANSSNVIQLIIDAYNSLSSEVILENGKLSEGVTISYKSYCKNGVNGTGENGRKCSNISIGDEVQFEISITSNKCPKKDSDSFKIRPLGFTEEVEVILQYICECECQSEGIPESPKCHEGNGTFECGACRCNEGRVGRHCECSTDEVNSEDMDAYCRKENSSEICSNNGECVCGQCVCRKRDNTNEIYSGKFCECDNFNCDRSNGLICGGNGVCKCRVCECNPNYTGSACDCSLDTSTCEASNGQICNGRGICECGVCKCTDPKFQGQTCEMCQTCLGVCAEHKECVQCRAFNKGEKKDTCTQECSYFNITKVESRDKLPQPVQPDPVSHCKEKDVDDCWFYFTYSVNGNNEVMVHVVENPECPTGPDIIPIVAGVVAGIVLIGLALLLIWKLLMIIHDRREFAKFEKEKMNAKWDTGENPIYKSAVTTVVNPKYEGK
Chain of Integrin beta-1 (Homo sapiens) + Integrin alpha-4 (Homo sapiens) (P13612 whole entry, looked up): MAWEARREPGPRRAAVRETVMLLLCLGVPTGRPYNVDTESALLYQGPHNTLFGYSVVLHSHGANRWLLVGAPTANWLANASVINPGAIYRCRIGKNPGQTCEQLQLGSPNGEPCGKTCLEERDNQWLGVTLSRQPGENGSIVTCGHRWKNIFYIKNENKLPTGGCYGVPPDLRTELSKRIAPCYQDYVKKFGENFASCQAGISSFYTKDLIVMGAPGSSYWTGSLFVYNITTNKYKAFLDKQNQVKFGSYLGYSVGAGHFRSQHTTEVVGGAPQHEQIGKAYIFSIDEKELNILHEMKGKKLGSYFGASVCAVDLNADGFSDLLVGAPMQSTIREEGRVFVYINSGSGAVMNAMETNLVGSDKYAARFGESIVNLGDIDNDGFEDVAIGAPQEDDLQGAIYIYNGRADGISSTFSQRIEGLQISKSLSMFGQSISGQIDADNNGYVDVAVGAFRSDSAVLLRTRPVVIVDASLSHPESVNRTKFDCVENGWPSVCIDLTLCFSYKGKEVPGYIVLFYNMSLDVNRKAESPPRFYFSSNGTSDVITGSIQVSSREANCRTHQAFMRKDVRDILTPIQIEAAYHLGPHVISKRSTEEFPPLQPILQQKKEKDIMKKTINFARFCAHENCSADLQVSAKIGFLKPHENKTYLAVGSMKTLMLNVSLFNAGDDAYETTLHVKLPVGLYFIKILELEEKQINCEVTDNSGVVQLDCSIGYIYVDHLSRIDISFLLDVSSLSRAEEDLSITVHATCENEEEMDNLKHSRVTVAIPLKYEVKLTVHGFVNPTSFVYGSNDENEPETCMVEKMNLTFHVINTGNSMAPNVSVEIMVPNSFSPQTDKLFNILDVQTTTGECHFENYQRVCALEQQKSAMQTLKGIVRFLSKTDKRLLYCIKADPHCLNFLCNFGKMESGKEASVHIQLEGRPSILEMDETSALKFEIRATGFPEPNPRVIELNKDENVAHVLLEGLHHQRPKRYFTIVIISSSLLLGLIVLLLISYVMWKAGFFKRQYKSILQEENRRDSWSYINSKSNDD

Assay [8] can be described thus: superoxide lowering in aged yeast cells, pilot screen, validation compound set (AID 2706;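 active = superoxide response below 65% of plate, a cut near 3 SD across the whole screen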;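 also: yeast exposed to compound for one week at 30 degrees C before staining; 100% = mean of all compound wells on the same plate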). The conditions noted are these: S. cerevisiae aging, superoxide DHE fluorescence; at 10 µM; stronger effect = lower value.
Assay [9] addresses Beta-adrenergic receptor kinase 1 (Homo sapiens) (UniProt P25098). Briefly: GRK2 binders displacing RNA aptamer, biochemical, validation, human GRK2, bead flow cytometry (AID 488806;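 active = aptamer binding inhibition above 30%, about 3 SD of noise from non-fluorescent compounds; inactive = inhibition at or below 30%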). The conditions noted are these: bead-bound GRK2, FAM-aptamer displacement, at 10 µM, stronger effect = higher value.
The target of assay [10] is Beta-2 adrenergic receptor (Homo sapiens) (UniProt P07550). Briefly: beta2AR agonists driving receptor internalization, pilot screen, cell-based, FAP fluorogen, flow cytometry, validation set (AID 504459;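 active = percent response above 42, roughly 3 SD of non-fluorescent test compounds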;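 also: agonist-driven loss of surface beta2AR via internalization measured by FAP dye flow cytometry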). The conditions noted are these: Am2.2-beta2AR cells, FAP surface receptor flow cytometry; at 10 µM; stronger effect = higher value.
Chain of Beta-2 adrenergic receptor (Homo sapiens) (P07550 whole entry, looked up): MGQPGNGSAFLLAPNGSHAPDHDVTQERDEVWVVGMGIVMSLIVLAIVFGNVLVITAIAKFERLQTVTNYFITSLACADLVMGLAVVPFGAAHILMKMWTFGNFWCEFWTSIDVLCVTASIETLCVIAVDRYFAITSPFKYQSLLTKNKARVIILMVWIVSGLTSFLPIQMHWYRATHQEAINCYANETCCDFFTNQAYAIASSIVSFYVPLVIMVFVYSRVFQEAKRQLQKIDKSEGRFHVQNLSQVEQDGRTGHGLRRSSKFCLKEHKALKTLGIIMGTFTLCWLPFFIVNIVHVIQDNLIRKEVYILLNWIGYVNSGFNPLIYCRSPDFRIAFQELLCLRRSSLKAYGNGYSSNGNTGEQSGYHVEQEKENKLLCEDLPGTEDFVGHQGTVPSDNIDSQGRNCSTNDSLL
The target in assay [11] is AP-2 complex subunit beta (Homo sapiens) (UniProt P63010). Kind of assay: inhibitors of arrestin peptide binding to AP2, pilot screen, biochemical, validation set, GST-AP2 beads, flow cytometry (AID 504541;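 active = inhibition above 54%, about 3 SD of non-fluorescent compounds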;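 also: AP2 carries R879A mutation and is captured from E. coli lysate; bead-bound FITC arrestin peptide fluorescence measuring arrestin peptide binding to AP2; 0% = DMSO wells and 100% = excess unlabeled arrestin peptide control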). The conditions noted are these: FITC arrestin peptide, at 10 µM, stronger effect = higher value, AP2 beta2 appendage fragment, R879A mutant.
Chain of AP-2 complex subunit beta (Homo sapiens) (P63010 whole entry, looked up, the tested form may be a part, one chain of several): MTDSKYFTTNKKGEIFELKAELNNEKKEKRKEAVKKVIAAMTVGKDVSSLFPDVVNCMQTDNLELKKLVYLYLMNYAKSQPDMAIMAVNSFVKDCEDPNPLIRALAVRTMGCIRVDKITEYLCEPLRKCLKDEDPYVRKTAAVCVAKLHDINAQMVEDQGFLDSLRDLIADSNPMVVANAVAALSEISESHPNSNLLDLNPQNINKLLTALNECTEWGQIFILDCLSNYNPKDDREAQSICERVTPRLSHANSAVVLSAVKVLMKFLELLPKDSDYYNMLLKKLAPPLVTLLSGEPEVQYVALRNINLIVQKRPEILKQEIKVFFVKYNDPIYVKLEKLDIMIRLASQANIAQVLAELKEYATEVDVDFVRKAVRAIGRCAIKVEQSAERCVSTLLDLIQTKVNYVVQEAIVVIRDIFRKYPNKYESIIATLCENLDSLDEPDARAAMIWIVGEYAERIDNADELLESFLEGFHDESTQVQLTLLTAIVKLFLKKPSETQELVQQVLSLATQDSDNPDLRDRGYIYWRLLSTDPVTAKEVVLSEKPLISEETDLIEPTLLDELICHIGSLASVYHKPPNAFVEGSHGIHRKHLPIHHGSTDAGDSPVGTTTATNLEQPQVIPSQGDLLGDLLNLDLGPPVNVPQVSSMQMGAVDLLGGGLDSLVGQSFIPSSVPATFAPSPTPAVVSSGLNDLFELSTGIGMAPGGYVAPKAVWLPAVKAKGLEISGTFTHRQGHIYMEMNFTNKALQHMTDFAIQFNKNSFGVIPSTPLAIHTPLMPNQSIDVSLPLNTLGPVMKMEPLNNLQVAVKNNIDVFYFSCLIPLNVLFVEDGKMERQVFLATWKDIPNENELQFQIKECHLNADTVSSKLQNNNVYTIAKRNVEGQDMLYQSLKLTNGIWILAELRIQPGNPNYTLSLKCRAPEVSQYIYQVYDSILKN
A short description of assay [12]: yeast V-ATPase proton transport modulators, S. cerevisiae, pHLuorin, HTS validation (AID 504600; in the data active = response above about 15%;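 also: plate controls were DMSO for no effect and reference compound for full effect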). The conditions noted are these: S. cerevisiae pHLuorin cytosolic pH, at 10 µM, stronger effect = higher value.
Assay [13] concerns anti-desmoglein-3 scFv antibody binding to human DSG3. Kind of assay: inhibitors of anti-DSG3 scFv binding to DSG3, pilot screen, biochemical, validation compound set, bead-based, flow cytometry (AID 588368;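 active = binding below the plate cutoff, the plate median minus 3 SD, with a reading above zero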;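 also: signal is the median channel fluorescence of bead-bound GFP antibody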). The conditions noted are these: Protein G beads, DSG3-Fc, scFv-GFP binding, at 10 µM, stronger effect = lower value.
A short description of assay [14]: inhibitors of fungal efflux pumps CDR1, CDR2, MDR1, pilot screen, validation compound set, multiplex, phenotypic (AID 588506;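 active = efflux inhibition above 0.42, the validation set average plus 4 SD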;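 also: Nile Red retained in cells so higher fluorescence means more efflux inhibition; 0 = negative control wells and 1 = enniatin B 25 µM full block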). The conditions noted are these: S. cerevisiae pump-expressing triplex, Nile Red efflux flow cytometry; at 10 µM; stronger effect = higher value; the pumps come from Candida albicans.
Assay [15] concerns the target ATP-binding cassette sub-family B member 6 (Homo sapiens) (UniProt Q9NP58). Kind of assay: ABCB6 transporter inhibitors, pilot screen, K562-ABCB6 cells, flow cytometry, validation set (AID 588550;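 active = inhibition above the screen-wide mean plus 3 SD, about 51%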;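 also: 0% = DMSO wells and 100% = benzethonium chloride 70 µM positive control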). The conditions noted are these: K562-ABCB6 porphyrin accumulation, 1 h, at 10 µM, stronger effect = higher value.
Assay [16] is described as follows: promoters of myeloid differentiation in arrested cells, primary screen, cell-based, GFP/MAC1 double positive, flow cytometry, validation set (AID 588685;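 active = differentiation response of at least 50%, scaled between solvent and reference control, from cells with both markers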;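 also: compound exposure lasts four days before antibody staining and flow analysis; 0% = DMSO wells and 100% = 5 µM fulvestrant positive control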). The conditions noted are these: ER-HoxA9 marrow cells, stronger effect = higher value, normalized: vehicle 0, fulvestrant 100.

Chain of Beta-adrenergic receptor kinase 1 (Homo sapiens) (P25098 whole entry, looked up): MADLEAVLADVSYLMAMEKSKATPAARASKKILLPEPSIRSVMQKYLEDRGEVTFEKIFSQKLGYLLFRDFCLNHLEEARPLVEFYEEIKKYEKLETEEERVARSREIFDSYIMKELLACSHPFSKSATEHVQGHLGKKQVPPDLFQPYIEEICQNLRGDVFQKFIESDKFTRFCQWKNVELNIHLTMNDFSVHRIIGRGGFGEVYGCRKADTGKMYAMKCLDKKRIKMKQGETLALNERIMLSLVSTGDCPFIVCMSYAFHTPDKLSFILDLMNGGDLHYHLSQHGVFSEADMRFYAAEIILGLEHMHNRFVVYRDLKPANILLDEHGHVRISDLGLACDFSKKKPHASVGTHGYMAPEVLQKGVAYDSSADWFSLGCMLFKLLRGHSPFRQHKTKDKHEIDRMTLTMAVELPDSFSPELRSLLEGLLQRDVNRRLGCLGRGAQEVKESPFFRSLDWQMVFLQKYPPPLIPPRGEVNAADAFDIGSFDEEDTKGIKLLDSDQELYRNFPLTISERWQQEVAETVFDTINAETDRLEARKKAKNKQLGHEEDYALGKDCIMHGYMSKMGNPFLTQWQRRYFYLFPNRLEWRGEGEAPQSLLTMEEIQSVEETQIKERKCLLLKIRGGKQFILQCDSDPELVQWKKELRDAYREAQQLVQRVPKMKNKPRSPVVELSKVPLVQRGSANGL
Chain of ATP-binding cassette sub-family B member 6 (Homo sapiens) (Q9NP58 whole entry, looked up): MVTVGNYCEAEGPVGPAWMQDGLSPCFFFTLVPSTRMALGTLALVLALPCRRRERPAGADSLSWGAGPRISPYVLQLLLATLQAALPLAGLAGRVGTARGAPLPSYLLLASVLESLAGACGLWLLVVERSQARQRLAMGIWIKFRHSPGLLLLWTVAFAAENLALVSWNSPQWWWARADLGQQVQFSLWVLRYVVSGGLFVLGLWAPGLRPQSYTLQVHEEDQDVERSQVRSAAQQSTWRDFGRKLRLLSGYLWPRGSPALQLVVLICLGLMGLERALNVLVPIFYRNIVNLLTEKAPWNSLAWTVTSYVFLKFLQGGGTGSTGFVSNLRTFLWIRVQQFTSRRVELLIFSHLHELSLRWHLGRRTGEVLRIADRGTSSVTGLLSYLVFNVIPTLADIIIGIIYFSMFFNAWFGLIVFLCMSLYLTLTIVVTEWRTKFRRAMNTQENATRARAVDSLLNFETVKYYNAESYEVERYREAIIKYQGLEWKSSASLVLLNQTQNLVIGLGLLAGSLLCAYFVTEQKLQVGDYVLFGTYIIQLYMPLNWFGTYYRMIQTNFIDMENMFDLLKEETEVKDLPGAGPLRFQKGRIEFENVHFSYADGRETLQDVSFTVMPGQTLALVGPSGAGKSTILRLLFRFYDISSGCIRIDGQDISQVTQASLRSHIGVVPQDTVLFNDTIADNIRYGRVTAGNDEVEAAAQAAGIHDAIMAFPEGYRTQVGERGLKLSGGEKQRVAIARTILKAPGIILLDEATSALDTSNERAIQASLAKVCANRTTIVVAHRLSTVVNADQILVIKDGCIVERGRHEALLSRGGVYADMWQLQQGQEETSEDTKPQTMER

For the compound `COc1ccc(-c2cc(=Nc3ccc(C)cc3)c3ccccc3o2)cc1`, the percent of DMSO control GFP in [1] is 97.3% (inactive). For the same compound, the GFP response vs DMSO in assay [2] was 106% (inactive); in assay [4] it was 132% (inactive). Moreover, in assay [3], the percent response of DMSO control is 93.8% (inactive). Also, the GFP response, % of DMSO in assay [5] is 104% (inactive). This compound gave a double positive events in assay [6] of 60.2%. Further, the vesicle binding response in assay [6] is 195% (inactive). Moreover, the values for the inhibition in assay [7], in assay [11] and in assay [15] were 16.8% (inactive), -0.02% (inactive) and 5% (inactive), respectively. Moreover, the superoxide response (% of plate) in assay [8] was 99.5% (inactive). Also, in [9], the aptamer binding inhibition is 0% (inactive). In addition, the figures for the response in assay [10] and in assay [12] were -21.4% (inactive) and 7.52% (inactive), respectively. Also, the binding (% of control) in assay [13] was 97.3% (inactive). Moreover, the efflux inhibition (fraction of control) in assay [14] is -0.04 (inactive). Besides, the differentiation response in assay [16] is -9.91% (inactive).
`C[C@]12CC[C@@H]3c4ccc(O)cc4CC[C@H]3[C@@H]1CCC2=O`: the percent of DMSO control GFP in assay [1] was 101% (inactive). Also, the GFP response vs DMSO in assay [2] was 100% (inactive); in assay [4] it was 125% (inactive). Moreover, the percent response of DMSO control in assay [3] is 95.4% (inactive). For the same compound, the GFP response, % of DMSO in assay [5] is 94.8% (inactive). The same compound gave a double positive events in [6] of 60.6%. The vesicle binding response in assay [6] is 34.4% (inactive). Also, the inhibition in [7] is -13.9% (inactive); in assay [11], 9.61% (inactive); in assay [15], 8% (inactive). For the same compound, the superoxide response (% of plate) in [8] was 98.7% (inactive). Further, the aptamer binding inhibition in assay [9] is 2% (inactive). Also, the response is -0.01% (inactive) in assay [10] and -0.09% (inactive) in assay [12]. Besides, in assay [13], the binding (% of control) is 98.9% (inactive). For the same compound, the efflux inhibition (fraction of control) in assay [14] was -0.32 (inactive). In addition, the differentiation response in assay [16] was 0.24% (inactive).
Take `COc1ccc(S(=O)(=O)NCc2ccco2)c2ccccc12`: the percent of DMSO control GFP in assay [1] is 100% (inactive). The GFP response vs DMSO was 104% (inactive) in assay [2] and 114% (inactive) in assay [4]. The percent response of DMSO control in assay [3] was 88.2% (inactive). Moreover, in assay [5], the GFP response, % of DMSO is 87% (inactive). The same compound came in with a double positive events in assay [6] of 62.3%. The vesicle binding response in assay [6] was 175% (inactive). For the same compound, the inhibition is 7.76% (inactive) in assay [7], -4.99% (inactive) in assay [11] and 7% (inactive) in assay [15]. In addition, in [8], the superoxide response (% of plate) was 89.3% (inactive). Moreover, the aptamer binding inhibition in assay [9] was 3% (inactive). Also, the response in assay [10] was -3.81% (inactive); in assay [12], 1.41% (inactive). Moreover, the binding (% of control) in assay [13] was 96.3% (inactive). Further, the efflux inhibition (fraction of control) in assay [14] was -0.13 (inactive). Besides, in assay [16], the differentiation response was 2.4% (inactive).
Regarding `O=C(c1cccc2ccccc12)C1CCCN(C(=O)CCN2CCCO2)C1` (stereo not given), the percent of DMSO control GFP in assay [1] is 104% (inactive). For the same compound, the GFP response vs DMSO in [2] was 98.3% (inactive); in [4], 105% (inactive). Further, in [3], the percent response of DMSO control was 109% (inactive). Also, the GFP response, % of DMSO in assay [5] was 106% (inactive). The compound also had a double positive events in [6] of 62.4%. Further, the vesicle binding response in assay [6] is 377% (inactive). The results for the inhibition in assay [7], in assay [11] and in [15] were 7.85% (inactive), -0.89% (inactive) and 4% (inactive), respectively. Besides, the superoxide response (% of plate) in assay [8] is 90.5% (inactive). For the same compound, in [9], the aptamer binding inhibition was 0% (inactive). Moreover, the response is -9.24% (inactive) in assay [10] and 2.67% (inactive) in assay [12]. Moreover, the binding (% of control) in assay [13] was 96.4% (inactive). Besides, in assay [14], the efflux inhibition (fraction of control) is -0.32 (inactive). In [16], the differentiation response is -0.73% (inactive).
For `OC(CCN1CCCC1)(c1ccccc1)C1CCCCC1` (stereo not given), in assay [1], the percent of DMSO control GFP was 87.3% (inactive). Further, the GFP response vs DMSO in assay [2] is 134% (inactive); in [4] it was 80.9% (inactive). The percent response of DMSO control in assay [3] is 102% (inactive). For the same compound, the GFP response, % of DMSO in assay [5] is 89.4% (inactive). Also, in assay [6], the double positive events is 63.6%. For the same compound, the vesicle binding response in [6] was 284% (inactive). For the same compound, the inhibition in assay [7] is 0.64% (inactive); in assay [11], 34.9% (inactive); in assay [15] it was 109% (active). In addition, the superoxide response (% of plate) in [8] is 93.8% (inactive). The aptamer binding inhibition in assay [9] was -1% (inactive). For the same compound, the figures for the response in assay [10] and in [12] were 6.72% (inactive) and -6.1% (inactive), respectively. For the same compound, in assay [13], the binding (% of control) was 97.4% (inactive). For the same compound, the efflux inhibition (fraction of control) in [14] was 0.12 (inactive). Further, in assay [16], the differentiation response was -4.91% (inactive).

The values are drawn from PubChem BioAssay.
